The results in this text go back to paper PMC7862700, “An all-to-all approach to the identification of sequence-specific readers for epigenetic DNA modifications on cytosine”.

Holding throughout (assay): DAPPL (digital affinity profiling via proximity ligation, sequencing); 10 mM Tris-HCl pH 7.5, 50 mM NaCl, 1 mM DTT, 4% glycerol, room temperature, 30 min; GST-TFs on glutathione beads, 16-mer random dsDNA library, 0.1% formaldehyde crosslink after washing; high values mean tight binding
One experiment deals with T1, FEV (Homo sapiens, UniProt Q99581 1-238).
T1 sequence: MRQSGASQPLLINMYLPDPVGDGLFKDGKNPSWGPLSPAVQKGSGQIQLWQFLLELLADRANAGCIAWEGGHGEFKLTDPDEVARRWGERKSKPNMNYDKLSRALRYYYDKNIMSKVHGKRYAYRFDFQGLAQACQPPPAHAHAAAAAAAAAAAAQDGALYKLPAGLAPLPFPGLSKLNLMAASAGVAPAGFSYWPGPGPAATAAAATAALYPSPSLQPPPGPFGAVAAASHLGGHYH
The following applies: protein: recombinant; tags: N-terminal GST; dsDNA, one strand shown. A digest of the protocol:
(§1)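 Binding signal is each hexamer's read frequency for a factor divided by its frequency in the tag-only sample. The factors were GST-fused human transcription factors from yeast, captured on glutathione beads, DNA-barcoded and pooled with that sample. Pools were incubated with 200 nmole of a random double-stranded 16-mer DNA library in Tris/NaCl/DTT/glycerol buffer at room temperature for 30 min, then washed, crosslinked with 0.1% formaldehyde, proximity-ligated with BsaI/T4 ligase (1 h, 37 °C), PCR-amplified and sequenced on an Illumina NextSeq500.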

A further experiment addresses ETV5 (Homo sapiens, UniProt P41161 1-510). The following applies: protein: recombinant; tags: N-terminal GST; dsDNA, one strand shown. A digest of the protocol: as §1
For the next experiment, the target named is HSF1 (Homo sapiens, UniProt Q00613 1-529). Particulars: protein: recombinant; tags: N-terminal GST; chain copies: 3; dsDNA, one strand shown. A digest of the protocol: as §1
Another experiment concerns the target T2, SPIC (Homo sapiens, UniProt Q8N5J4 1-248).
T2 sequence: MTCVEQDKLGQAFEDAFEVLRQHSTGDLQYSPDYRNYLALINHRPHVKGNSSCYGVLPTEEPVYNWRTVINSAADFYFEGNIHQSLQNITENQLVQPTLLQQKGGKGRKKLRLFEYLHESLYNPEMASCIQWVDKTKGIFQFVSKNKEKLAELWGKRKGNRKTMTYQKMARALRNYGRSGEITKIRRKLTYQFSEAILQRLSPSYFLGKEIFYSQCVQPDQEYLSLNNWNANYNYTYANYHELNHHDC
The following applies: protein: recombinant; tags: N-terminal GST; dsDNA, one strand shown. A digest of the protocol: as §1

The next experiment deals with ELF4 (Homo sapiens, UniProt Q99607 1-663). The following applies: protein: recombinant; tags: N-terminal GST; dsDNA, one strand shown. A digest of the protocol:
as §1

The next experiment deals with T3, ELK4 (Homo sapiens, UniProt P28324-2 1-405).
T3 sequence: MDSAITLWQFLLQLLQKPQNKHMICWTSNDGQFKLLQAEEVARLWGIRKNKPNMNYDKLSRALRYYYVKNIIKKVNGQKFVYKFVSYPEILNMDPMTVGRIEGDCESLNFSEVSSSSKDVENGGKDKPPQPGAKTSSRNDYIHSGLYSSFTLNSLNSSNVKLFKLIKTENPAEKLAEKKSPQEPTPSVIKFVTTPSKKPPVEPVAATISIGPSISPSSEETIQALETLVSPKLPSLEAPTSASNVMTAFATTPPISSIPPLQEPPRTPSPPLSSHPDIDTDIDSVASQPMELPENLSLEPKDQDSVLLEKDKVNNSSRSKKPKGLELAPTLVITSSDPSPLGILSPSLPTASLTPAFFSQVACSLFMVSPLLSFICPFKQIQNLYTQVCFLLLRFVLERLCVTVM
The following applies: protein: recombinant; tags: N-terminal GST; dsDNA, one strand shown. A digest of the protocol:
as §1

Another experiment addresses T4, ETV2 (Homo sapiens, UniProt O00321 1-342).
T4 sequence: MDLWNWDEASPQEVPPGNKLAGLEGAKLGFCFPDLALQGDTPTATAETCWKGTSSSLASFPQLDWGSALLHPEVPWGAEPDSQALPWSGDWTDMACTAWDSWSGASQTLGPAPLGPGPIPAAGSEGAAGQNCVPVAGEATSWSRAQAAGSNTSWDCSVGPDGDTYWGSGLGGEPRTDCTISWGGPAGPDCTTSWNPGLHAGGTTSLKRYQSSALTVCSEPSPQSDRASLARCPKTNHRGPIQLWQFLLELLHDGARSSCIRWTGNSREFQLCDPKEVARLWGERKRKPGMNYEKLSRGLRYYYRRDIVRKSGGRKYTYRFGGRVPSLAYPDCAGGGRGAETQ
Particulars: protein: recombinant; tags: N-terminal GST; dsDNA, one strand shown. A digest of the protocol: as §1

A further experiment addresses T5, ELF3 (Homo sapiens, UniProt P78545 1-371).
T5 sequence: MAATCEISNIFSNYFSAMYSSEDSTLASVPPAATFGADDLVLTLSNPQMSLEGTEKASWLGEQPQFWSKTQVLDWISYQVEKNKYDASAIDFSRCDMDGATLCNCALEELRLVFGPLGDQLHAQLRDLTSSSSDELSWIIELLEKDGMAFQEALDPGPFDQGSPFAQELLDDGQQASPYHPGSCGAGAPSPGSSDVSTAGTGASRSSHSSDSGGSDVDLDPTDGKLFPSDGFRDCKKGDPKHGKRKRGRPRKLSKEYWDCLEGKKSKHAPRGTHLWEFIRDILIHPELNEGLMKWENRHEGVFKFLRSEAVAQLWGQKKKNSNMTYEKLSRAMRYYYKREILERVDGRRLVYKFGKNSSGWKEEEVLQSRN
Particulars: protein: recombinant; tags: N-terminal GST; dsDNA, one strand shown. A digest of the protocol:
as §1

The target of a further experiment is CRX (Homo sapiens, UniProt O43186 1-299). Particulars: protein: recombinant; tags: N-terminal GST; dsDNA, one strand shown. A digest of the protocol:
as §1

The target in another experiment is ETV1 (Homo sapiens, UniProt P50549 1-477). Particulars: protein: recombinant; tags: N-terminal GST; dsDNA, one strand shown. A digest of the protocol: as §1
The next experiment has as its target T6, ERF (Homo sapiens, UniProt P50548 1-548).
T6 sequence: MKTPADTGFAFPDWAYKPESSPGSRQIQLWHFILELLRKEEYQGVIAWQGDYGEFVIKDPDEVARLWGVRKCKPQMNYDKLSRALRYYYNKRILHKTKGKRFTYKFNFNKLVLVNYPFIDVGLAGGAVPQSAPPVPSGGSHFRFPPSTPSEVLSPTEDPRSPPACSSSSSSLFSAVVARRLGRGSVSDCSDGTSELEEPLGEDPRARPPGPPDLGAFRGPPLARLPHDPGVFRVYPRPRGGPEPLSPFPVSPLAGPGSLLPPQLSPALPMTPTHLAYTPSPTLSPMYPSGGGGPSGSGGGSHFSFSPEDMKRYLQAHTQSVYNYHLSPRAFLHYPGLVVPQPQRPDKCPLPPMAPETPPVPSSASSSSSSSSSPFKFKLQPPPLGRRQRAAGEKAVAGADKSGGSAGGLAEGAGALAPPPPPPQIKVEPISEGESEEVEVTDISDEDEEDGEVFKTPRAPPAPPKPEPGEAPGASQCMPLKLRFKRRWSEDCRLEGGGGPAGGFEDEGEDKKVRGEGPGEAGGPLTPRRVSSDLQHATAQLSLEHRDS
The following applies: protein: recombinant; tags: N-terminal GST; dsDNA, one strand shown. A digest of the protocol:
as §1

The next experiment addresses T7, ETV3L (Homo sapiens, UniProt Q6ZN32 1-361).
T7 sequence: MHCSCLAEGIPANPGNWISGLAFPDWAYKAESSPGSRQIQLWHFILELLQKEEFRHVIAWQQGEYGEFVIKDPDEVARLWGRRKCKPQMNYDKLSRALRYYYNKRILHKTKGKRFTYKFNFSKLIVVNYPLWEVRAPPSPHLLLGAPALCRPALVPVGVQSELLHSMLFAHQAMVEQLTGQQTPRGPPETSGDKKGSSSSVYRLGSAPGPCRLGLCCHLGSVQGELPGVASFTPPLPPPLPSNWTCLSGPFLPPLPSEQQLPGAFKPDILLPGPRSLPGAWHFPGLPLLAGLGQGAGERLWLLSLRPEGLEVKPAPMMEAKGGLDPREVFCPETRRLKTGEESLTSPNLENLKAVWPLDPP
Particulars: protein: recombinant; tags: N-terminal GST; dsDNA, one strand shown. A digest of the protocol:
as §1

Another experiment addresses T8, ETS2 (Homo sapiens, UniProt P15036 1-469).
T8 sequence: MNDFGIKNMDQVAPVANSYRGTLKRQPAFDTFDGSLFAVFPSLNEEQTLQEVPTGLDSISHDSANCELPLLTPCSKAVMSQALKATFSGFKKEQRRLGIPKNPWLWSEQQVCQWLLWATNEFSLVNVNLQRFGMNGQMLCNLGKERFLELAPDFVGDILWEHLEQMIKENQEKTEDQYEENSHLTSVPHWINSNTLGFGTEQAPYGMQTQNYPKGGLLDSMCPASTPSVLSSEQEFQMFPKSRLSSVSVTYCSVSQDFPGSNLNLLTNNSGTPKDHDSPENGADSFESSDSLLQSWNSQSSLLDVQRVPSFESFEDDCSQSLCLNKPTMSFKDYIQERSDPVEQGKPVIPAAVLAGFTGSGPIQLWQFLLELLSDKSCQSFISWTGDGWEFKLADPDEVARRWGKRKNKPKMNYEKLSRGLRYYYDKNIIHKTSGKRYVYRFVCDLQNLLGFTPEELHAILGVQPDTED
Particulars: protein: recombinant; tags: N-terminal GST; dsDNA, one strand shown. A digest of the protocol: as §1

The target in the next experiment is T9, SPDEF (Homo sapiens, UniProt O95238 1-335).
T9 sequence: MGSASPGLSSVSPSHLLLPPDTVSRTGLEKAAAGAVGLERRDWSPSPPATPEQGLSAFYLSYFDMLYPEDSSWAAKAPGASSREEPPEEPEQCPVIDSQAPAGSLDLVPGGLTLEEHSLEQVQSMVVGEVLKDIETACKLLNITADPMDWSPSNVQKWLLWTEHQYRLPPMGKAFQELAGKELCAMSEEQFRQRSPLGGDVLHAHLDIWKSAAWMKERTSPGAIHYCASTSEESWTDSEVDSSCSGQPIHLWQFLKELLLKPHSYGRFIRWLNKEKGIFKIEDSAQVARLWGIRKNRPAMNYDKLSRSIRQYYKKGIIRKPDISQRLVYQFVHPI
Particulars: protein: recombinant; tags: N-terminal GST; dsDNA, one strand shown. A digest of the protocol:
as §1

The next experiment deals with T10, ETV7 (Homo sapiens, UniProt Q9Y603 1-341).
T10 sequence: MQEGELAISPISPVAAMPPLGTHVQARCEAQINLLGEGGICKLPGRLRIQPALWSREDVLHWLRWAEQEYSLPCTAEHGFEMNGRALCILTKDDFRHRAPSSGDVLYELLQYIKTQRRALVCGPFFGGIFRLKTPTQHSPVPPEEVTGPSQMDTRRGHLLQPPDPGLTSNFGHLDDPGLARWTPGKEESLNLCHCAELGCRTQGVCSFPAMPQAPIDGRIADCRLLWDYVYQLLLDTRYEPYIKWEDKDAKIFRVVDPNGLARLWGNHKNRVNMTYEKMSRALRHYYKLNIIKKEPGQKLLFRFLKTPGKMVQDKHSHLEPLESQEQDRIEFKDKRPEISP
Particulars: protein: recombinant; tags: N-terminal GST; dsDNA, one strand shown. A digest of the protocol: as §1

Another experiment deals with T11, ELF5 (Homo sapiens, UniProt Q9UKW6-2 1-255).
T11 sequence: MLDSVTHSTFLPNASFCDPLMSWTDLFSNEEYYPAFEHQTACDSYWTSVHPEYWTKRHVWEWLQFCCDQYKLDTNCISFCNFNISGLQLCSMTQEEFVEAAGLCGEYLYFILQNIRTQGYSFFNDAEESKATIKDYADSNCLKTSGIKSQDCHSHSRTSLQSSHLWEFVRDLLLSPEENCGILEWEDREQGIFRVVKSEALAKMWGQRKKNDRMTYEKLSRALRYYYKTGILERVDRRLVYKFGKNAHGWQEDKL
The following applies: protein: recombinant; tags: N-terminal GST; dsDNA, one strand shown. A digest of the protocol: as §1

The target of the next experiment is T12, ETV3 (Homo sapiens, UniProt P41162-2 1-143).
T12 sequence: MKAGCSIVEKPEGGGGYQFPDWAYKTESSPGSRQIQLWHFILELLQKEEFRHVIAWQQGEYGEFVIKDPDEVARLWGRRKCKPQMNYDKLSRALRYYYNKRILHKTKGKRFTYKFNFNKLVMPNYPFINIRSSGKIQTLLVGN
Particulars: protein: recombinant; tags: N-terminal GST; dsDNA, one strand shown. A digest of the protocol:
as §1

A further experiment deals with ETV6 (Homo sapiens, UniProt P41212 1-452). Particulars: protein: recombinant; tags: N-terminal GST; dsDNA, one strand shown. A digest of the protocol: as §1
ETV6, sequence (P41212 whole entry): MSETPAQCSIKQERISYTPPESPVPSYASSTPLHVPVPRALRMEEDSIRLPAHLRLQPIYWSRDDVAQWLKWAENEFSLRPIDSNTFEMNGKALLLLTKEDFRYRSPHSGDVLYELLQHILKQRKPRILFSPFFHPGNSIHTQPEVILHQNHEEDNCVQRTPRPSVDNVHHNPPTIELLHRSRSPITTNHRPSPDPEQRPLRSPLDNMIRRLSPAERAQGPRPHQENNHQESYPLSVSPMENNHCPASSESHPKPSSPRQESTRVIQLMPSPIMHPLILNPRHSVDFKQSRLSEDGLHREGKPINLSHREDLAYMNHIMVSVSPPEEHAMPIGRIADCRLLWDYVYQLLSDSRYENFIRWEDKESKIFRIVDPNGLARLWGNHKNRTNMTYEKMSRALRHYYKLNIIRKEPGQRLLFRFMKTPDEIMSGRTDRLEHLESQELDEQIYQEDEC

ETV1, sequence (P50549 whole entry): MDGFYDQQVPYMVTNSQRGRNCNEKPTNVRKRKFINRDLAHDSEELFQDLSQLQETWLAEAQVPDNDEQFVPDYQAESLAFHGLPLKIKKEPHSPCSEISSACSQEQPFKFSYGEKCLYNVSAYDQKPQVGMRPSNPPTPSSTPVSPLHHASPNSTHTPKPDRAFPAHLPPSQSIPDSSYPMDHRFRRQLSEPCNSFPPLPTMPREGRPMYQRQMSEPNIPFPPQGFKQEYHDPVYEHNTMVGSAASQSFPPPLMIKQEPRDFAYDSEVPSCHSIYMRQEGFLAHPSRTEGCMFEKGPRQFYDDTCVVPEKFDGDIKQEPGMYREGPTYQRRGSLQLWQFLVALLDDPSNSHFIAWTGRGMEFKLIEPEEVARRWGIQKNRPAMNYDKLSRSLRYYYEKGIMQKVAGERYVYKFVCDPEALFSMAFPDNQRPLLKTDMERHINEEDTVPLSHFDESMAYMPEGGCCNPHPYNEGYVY
HSF1, sequence (Q00613 whole entry): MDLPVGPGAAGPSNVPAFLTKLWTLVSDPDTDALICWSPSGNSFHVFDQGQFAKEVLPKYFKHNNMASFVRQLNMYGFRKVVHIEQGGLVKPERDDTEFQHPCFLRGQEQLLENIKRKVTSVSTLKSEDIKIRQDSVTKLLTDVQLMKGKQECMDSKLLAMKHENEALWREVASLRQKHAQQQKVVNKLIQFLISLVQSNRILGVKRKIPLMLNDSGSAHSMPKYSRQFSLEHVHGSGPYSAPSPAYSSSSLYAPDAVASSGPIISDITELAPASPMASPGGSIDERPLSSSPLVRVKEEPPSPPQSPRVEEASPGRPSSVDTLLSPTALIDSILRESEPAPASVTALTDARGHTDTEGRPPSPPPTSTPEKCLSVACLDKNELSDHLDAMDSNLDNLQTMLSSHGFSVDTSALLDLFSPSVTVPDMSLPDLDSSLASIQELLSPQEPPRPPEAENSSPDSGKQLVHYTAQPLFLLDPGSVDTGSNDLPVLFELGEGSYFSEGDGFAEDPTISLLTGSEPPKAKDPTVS
ETV5, sequence (P41161 whole entry): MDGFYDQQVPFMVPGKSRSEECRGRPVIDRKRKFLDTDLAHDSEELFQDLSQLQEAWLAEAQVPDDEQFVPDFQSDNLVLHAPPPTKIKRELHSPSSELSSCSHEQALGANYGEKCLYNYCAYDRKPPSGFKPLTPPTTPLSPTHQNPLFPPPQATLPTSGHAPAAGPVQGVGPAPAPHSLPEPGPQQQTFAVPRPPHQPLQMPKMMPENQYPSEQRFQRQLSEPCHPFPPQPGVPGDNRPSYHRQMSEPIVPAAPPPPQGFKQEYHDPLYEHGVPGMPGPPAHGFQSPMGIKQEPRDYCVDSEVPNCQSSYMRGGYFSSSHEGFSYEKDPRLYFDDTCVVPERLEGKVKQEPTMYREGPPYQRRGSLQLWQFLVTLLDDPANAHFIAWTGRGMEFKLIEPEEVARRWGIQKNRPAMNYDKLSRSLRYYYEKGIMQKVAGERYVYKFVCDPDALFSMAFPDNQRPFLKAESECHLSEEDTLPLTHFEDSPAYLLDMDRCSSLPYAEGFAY
ELF4, sequence (Q99607 whole entry): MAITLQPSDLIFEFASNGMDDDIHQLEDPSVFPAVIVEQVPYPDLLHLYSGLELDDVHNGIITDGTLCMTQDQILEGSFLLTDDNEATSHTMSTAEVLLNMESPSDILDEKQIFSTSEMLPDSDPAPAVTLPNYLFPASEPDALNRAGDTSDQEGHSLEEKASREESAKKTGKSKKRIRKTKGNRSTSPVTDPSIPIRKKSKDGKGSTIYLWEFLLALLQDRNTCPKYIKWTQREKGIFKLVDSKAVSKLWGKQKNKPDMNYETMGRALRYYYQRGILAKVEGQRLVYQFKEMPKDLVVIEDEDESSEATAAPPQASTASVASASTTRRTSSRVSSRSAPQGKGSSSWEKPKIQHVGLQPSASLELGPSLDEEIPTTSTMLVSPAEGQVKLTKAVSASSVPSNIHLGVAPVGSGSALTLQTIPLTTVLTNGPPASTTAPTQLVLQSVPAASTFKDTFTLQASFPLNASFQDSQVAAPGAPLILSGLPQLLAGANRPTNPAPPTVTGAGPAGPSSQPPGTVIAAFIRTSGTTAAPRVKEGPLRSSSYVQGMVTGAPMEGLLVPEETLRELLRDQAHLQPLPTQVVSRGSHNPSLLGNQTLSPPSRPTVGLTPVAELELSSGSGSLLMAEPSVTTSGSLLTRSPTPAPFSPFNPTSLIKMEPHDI
CRX, sequence (O43186 whole entry): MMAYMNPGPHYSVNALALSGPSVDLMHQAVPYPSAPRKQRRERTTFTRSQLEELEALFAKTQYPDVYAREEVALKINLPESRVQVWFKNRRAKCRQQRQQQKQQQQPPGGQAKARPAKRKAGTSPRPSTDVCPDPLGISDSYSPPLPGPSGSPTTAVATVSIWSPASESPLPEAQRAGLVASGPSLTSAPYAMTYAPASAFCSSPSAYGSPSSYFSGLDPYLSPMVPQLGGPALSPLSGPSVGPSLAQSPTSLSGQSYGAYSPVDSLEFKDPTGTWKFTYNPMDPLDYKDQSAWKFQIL

Take GTTAAC: the binding signal is 1.18 fold enrichment (6-mer frequency, TF over GST control) in the experiment with FEV; 1.19 fold enrichment (6-mer frequency, TF over GST control) with ETV5; 1.02 fold enrichment (6-mer frequency, TF over GST control) in the experiment with HSF1; 1.11 fold enrichment (6-mer frequency, TF over GST control) in the experiment with SPIC; 1.19 fold enrichment (6-mer frequency, TF over GST control) in the experiment with ELF4; 1.25 fold enrichment (6-mer frequency, TF over GST control) in the experiment with ELK4. Also, the binding signal in the experiment with ETV2 is 1.2 fold enrichment (6-mer frequency, TF over GST control); in the experiment with ELF3, 1.21 fold enrichment (6-mer frequency, TF over GST control); in the experiment with CRX it was 1.15 fold enrichment (6-mer frequency, TF over GST control); with ETV1, 1.2 fold enrichment (6-mer frequency, TF over GST control); with ERF, 1.12 fold enrichment (6-mer frequency, TF over GST control); with ETV3L, 1.14 fold enrichment (6-mer frequency, TF over GST control). Also, the binding signal in the experiment with ETS2 was 1.22 fold enrichment (6-mer frequency, TF over GST control); in the experiment with SPDEF, 1.23 fold enrichment (6-mer frequency, TF over GST control); with ETV7, 1.24 fold enrichment (6-mer frequency, TF over GST control); with ELF5, 1.22 fold enrichment (6-mer frequency, TF over GST control); with ETV3 it was 1.27 fold enrichment (6-mer frequency, TF over GST control); in the experiment with ETV6, 1.18 fold enrichment (6-mer frequency, TF over GST control).
